From PubChem BioAssay AID1851 (National Center for Advancing Translational Sciences (NCATS), 2009)
Values joined by “and” are separate entries in the source; they are usually repeats but may differ in a detail not shown here. Identical values can stand only once. Screen size: about 16,000 compounds; about 2,600 (16%) were called active. Inconclusive results (about 20%) are left out. The list is a sample of the results. Values without a mark were called inactive. The call rests on the fitted dose curve; in most records, active means well fitted curve in the direction sought with a large enough effect; inconclusive means small, poorly fitted or top-dose-only effect, or effect the other way; inactive means no such curve, though single readings can be large or run the other way.

Biological target: Cytochrome P450 2D6 (Homo sapiens) (UniProt P10635)
Sequence (P10635 whole entry, looked up): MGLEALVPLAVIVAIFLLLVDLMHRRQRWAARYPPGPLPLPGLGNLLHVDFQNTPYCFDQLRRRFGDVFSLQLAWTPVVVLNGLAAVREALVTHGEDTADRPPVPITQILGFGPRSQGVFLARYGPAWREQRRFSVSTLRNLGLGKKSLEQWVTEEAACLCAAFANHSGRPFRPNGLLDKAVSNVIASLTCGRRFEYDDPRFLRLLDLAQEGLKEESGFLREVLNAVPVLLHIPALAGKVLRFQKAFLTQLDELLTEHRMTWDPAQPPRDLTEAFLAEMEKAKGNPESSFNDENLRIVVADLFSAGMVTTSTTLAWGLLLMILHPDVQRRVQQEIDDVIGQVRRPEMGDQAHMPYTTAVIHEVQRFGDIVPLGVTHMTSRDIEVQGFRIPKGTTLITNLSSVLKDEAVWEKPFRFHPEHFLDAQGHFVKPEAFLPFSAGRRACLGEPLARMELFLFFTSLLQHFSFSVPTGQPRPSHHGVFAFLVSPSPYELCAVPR
Test: Cytochrome panel assay with activity outcomes
Details: recombinant CYP, pro-luciferin dealkylation, luminescence, p450-cyp2d6; series mostly up to 57.1 µM; activity, negative = inhibition: at the top concentration
On the % scale 0 is the no-effect control and ±100 the full control effect.

SMILES	activity, negative = inhibition	AC50
CN(Cc1ccco1)c1nc(-c2ccoc2)nc2ccccc12	–	15.8 µM (active)
COc1cccc(Cn2c(=O)c(-c3cn(C)c4ccccc34)nc3cncnc32)c1	0.612%	–
COc1ccc(-c2nnc(-c3ccc(OCC(C)C)cc3)o2)cc1	6.93%	–
O=S(=O)(NCc1cccnc1)c1ccc(Cl)nc1	-10.6%	–
COC(=O)[C@@H]1CC[C@H](C)[C@@H](c2ccc(C)cc2)N1C(=O)c1ccc(/C=N\OC[C@@H](C)[C@H](OCc2ccccc2)C(C)C)cc1	–	3.98 µM (active)
CCN(CC)C(=O)CSc1nnc(-c2cc3ccccc3cc2O)n1CC	-4.31%	–
O=S(=O)(C=C(c1ccccc1)c1ccccc1)c1ccccc1	-14.5%	–
c1ccc(C[n+]2cccc(-c3cc4ccccc4[nH]3)c2)cc1	–	1.26 µM (active)
C/C(=N\N1CCN(C2c3ccccc3-c3ccccc32)CC1)c1cccnc1	–	2 µM (active)
CC(C)C(O)(C(C)C)C(C)C	8.61% [at 11.4 µM]	–
Cc1nn(C(C)C(=O)Nc2ccc(Cl)cn2)c(C)c1[N+](=O)[O-] (stereo unspecified)	-6.4%	–
CC[N+](CC)(CC)CCOc1ccc(/C=C\c2ccccc2)cc1	–	7.94 µM (active)
CCCSc1nc(C)cc(C)c1C(N)=O	0.375%	–
N.N.O=C(O)C1(C(=O)O)CCC1.[Pt]	-10.9%	–
NS(=O)(=O)c1cc(C(=O)O)c(O)c2ccccc12	0.979% [at 11.4 µM]	–
COC(=O)[C@@H]1[C@@H]2C[C@H]3c4[nH]c5ccccc5c4CCN3C[C@@H]2CC[C@@H]1OS(=O)(=O)O	-18.5% [at 11.4 µM]	–
CC[N+](CC)(CC(=O)Nc1c(C)cccc1C)Cc1ccccc1	–	0.00794 µM (active)
CCCc1nn(-c2ccccc2)c2c1C(c1cccs1)C(C#N)=C(N)O2 (stereo unspecified)	-4.88%	–
Nc1nc(Cl)nc2c1ncn2[C@@H]1O[C@@H](CO)[C@@H](O)[C@H]1O	-1.08%	–
CS(=O)(=O)N1N=C(c2ccc(Br)cc2)CC1c1ccc2c(c1)OCO2 (stereo unspecified)	–	0.631 µM (active)
COc1ccccc1N1CCN(CCCCNC(=O)c2ccc3ccccc3c2)CC1	–	3.16 µM (active) and 3.98 µM (active)
Cc1nc2cncnc2n(C2CC2)c1=O	-3.46%	–
Cn1c(C(N)=O)cnc1Sc1ncc(C(F)(F)F)cc1Cl	-16.3%	–
CC(=O)NN1C(=O)c2ccc(Oc3ccc([N+](=O)[O-])cc3)cc2C1=O	-5.87%	–
CCOc1ccccc1C1C(C#N)=C(N)Oc2n[nH]c(CC)c21 (stereo unspecified)	-15.4%	–
O=C(Nc1ccn(Cc2ccccc2F)n1)c1ccc(COc2cc(Cl)ccc2Cl)o1	-11.3%	–

SMILES	activity, negative = inhibition	AC50
CC1CCC(NC(=O)CC(C)(C)Cc2nc3ccccc3c(=O)[nH]2)CC1 (stereo unspecified)	–	inactive
Cc1ccc(C(N)=Nc2ccccc2)cc1	–	3.16 µM (active)
CCOC(OCC)P(=O)(O)CCCNCc1ccc(Cl)c(Cl)c1	8.85%	–
Cc1cccc2c1Oc1ccccc1[C@@H]2NC(=O)c1ccc([N+](=O)[O-])cc1	13.1% [at 11.4 µM]	–
CS(=O)(=O)N1CCC2(CC1)CN(C(c1ccccc1)c1ccccc1)C2	–	2.51 µM (active)
COc1ccc(-c2cc(C3CCN(c4ccc(C(C)=O)cc4[N+](=O)[O-])CC3)[nH]n2)cc1	-6.96%	–
CCOC(=O)CCN1C(=O)[C@H]2[C@H]3[C@H](O)[C@H](O)C/C(=N/O[C@@H]4O[C@@H](COC(C)=O)[C@@H](OC(C)=O)[C@@H](OC(C)=O)[C@H]4OC(C)=O)[C@@H]3CC[C@@H]2C1=O	–	3.16 µM (active)
CCSc1nnc(-c2ccccc2NC(C)=O)c(=O)[nH]1	-26.1%	–
COc1ccc(CCNC(=O)COC(=O)c2cnc(C)cn2)cc1	-5.73%	–
Nc1ncnc2c1ncn2[C@@H]1CCCO1	-11.8%	–
COc1ccc(-n2c(-c3ccccc3)nc(=S)c3c2CCCC3)cc1	-26.4%	–
COc1ccc(CCNC(=O)C2CCN(S(=O)(=O)N3CC(C)CC(C)C3)CC2)cc1OC (stereo unspecified)	0.862%	–
CCN1CNC(=S)N(c2cc(C)ccc2C)C1	-12.5%	–
COC(=O)CSc1nnc(-c2ccccc2OC)n1-c1ccc(C)cc1	15.1%	–
Cc1nc2ncnn2c(C)c1CCC(=O)NCc1ccccc1	-10.6%	–
Cc1ccc(NC(=S)NC2CCCC2)cc1	-23.7%	–
Cc1nc(SC2CC(=O)N(c3ccc([N+](=O)[O-])cc3)C2=O)nc2c1CCCC2 (stereo unspecified)	-1.33%	–
COc1ccc([N+](=O)[O-])cc1NC1C2CC3CC(C2)CC1C3 (stereo unspecified)	6.11%	–
CCOC(=O)c1nnn(-c2nonc2N)c1-c1ccc(C)cc1	1.09%	–
CSC1=N/C(=C\c2ccc3c(c2)OCO3)C(=O)S1	-11.1%	–
CCOC(=O)c1c(NC(=O)c2c(C)noc2C)sc2c1CCCCC2	-6.35%	–
O=C(CCCNS(=O)(=O)c1cccc2nsnc12)NCCc1ccccc1	–	14.1 µM (active)
COc1ccc(C(=O)Nc2ccc(C(=O)OCC(=O)c3ccccc3)cc2)cc1	-25.3%	–
COC(=O)[C@@H]1[C@@H](O)[C@]2(O)c3ccccc3O[C@]2(c2ccccc2)[C@H]1c1ccccc1	-3% [at 11.4 µM]	–
CCOC(=O)CSC1=NC(=O)/C(=C\c2ccc(Cl)cc2)S1	-3.61%	–
CN(C)CCCNc1c(C(=O)O)cnc2c1cnn2C	6.96%	–

SMILES	activity, negative = inhibition	AC50
CN[C@@H]1[C@H](O[C@H]2[C@@H](O[C@@H]3[C@@H](O)[C@@H](O)[C@@H](N=C(N)N)[C@@H](O)[C@@H]3N=C(N)N)O[C@@H](C)[C@]2(O)CO)O[C@H](CO)[C@@H](O)[C@@H]1O	6.76% [at 25.6 µM]	–
CNC(=S)N1CCN(c2cccc(OC)c2)CC1	-11.4%	–
S=c1[nH]nc(C2CCCCC2)n1/N=C/c1cccs1	–	2.24 µM (active)
Cn1c(=O)c2c(n(Cc3ccccc3)c1=O)NC(=O)C2CC(=O)NCc1cccc(Cl)c1 (stereo unspecified)	-23.2%	–
O=S(=O)(N/N=C\c1ccc2c(c1)OCO2)c1ccc(Cl)cc1	–	7.94 µM (active)
CCCNC(=O)OC[C@@H]1O[C@H](CCO/N=C(\C)CCC(=O)OC[C@@H]2O[C@H](c3ccccc3)C=C[C@@H]2Oc2ccc(OC)cc2)C=C[C@@H]1Oc1ccc(OC)cc1	5.63% [at 11.4 µM]	–
COC(=O)[C@@]1(Cc2ccc(F)cc2)[C@H]2c3cc(C(=O)N4CCCC4)n(Cc4cccc5ccccc45)c3C[C@H]2CN1C(=O)c1ccccc1	-0.395%	–
O=C(CN1CCCC1)N/N=C/c1ccc(-c2cccc(Cl)c2)o1	-20.7%	–
CCOC(=O)/C(C#N)=C\c1ccc(OCC(=O)Nc2ccc(C)cc2C)c(OC)c1	9.89%	–
Nc1nc(Sc2ccc([N+](=O)[O-])c3nonc23)c2[nH]cnc2n1	3.81% [at 11.4 µM]	–
COC(=O)CCCC(=O)O	8.35% [at 11.4 µM]	–
O=c1c(-c2cc(F)cc(F)c2)nc2cncnc2n1C1CC1	-7.27%	–
Cc1cc(C)n(-c2nc(SCCN(C)C)c3c4c(sc3n2)CCCC4)n1	–	0.794 µM (active)
O=C(O)[C@@H](Cc1c[nH]c2ccccc12)C(=O)NO	4.35% [at 11.4 µM]	–
CCCCN=c1sc(C(=O)OC)cc(=O)n1CCCC	-10.8%	–
O=C(O)CC1(CC(=O)O)Nc2ccccc2SC1=O	8.66% [at 11.4 µM]	–
COc1ccc(NC(=O)C2(c3ccc(NC(=O)c4ccc(C)cc4)cc3)CCCC2)cc1	-1.99%	–
CC(C)c1ccc(O)c(NC(=O)c2ncn[nH]2)c1	2.24%	–
CN(C)CCNc1ncnc2c1sc1nc(N3CCOCC3)c3c(c12)CC(C)(C)SC3	-6.95%	–
C[C@H]1[C@@H](O)[C@@H](C)\C=C/C=C\C=C/C=C\C=C/C=C\C=C/[C@@H](O[C@H]2O[C@@H](C)[C@@H](O)[C@@H](N)[C@@H]2O)C[C@@H]2O[C@](O)(C[C@@H](O)C[C@@H](O)[C@@H](O)CC[C@@H](O)C[C@@H](O)CC(=O)O[C@H]1C)C[C@@H](O)[C@H]2C(=O)O (stereo in doubt)	0.587% [at 25.6 µM]	–
COC(=O)c1[nH]c2cc(OC)ccc2c1NC(=O)CCN1CCSCC1	-12.3%	–
COCCn1c(=O)c(CCc2ccccc2)nc2cnc(Oc3cccc(Cl)c3)nc21	-6.18%	–
Cc1c(NC(=O)Cn2ccc([N+](=O)[O-])n2)c(=O)n(-c2ccccc2)n1C	23.1%	–
Cc1cc(NC(=O)CCN2C(=O)C3C4CCC(C4)C3C2=O)c(C)cc1Br (stereo unspecified)	5.69%	–
O=C(CSc1n[nH]c(-c2ccccc2O)n1)N1CCCc2ccccc21	–	25.1 µM (active)
CCn1cc(C(=O)N/N=C(/C)c2ccc(F)cc2)c(=O)c2cc(F)c(N3CCCC3)cc21	-16.1%	–

SMILES	activity, negative = inhibition	AC50
COc1ccc(C(=O)N/C(=C/c2cccs2)C(=O)NCCCn2ccnc2)cc1OC	-6.39%	–
COc1ccccc1CN(Cc1cc2cc(C)cc(C)c2[nH]c1=O)Cc1nnnn1CC1CCCO1 (stereo unspecified)	-28.2%	–
CN(C)C(=O)c1ccc(-c2cncnc2NCCN2CCOCC2)cc1	-9.47%	–
CCOC(=O)Cn1nnc2c(sc3nc4c(c(-c5ccc(Cl)cc5)c32)CCC4)c1=O	-12.5%	–
COc1ccc(Cc2ccccc2C(=O)O)c2ccccc12	11.8% [at 11.4 µM]	–
O=C(O)[C@@H]1[C@@H](C(=O)Nc2ncccn2)[C@@H]2C=C[C@@H]1O2	15.2% [at 11.4 µM]	–
COc1ccc(/C=N/NC(=S)NC2CCS(=O)(=O)C2)cc1OC (stereo unspecified)	-4.59%	–
CCOC(=O)c1ccccc1NC(=O)CSc1cccc[n+]1[O-]	-7.26%	–
CS(=O)(=O)c1ccccc1-c1nc(-c2cc(C(F)(F)F)cc(C(F)(F)F)c2)no1	-2.41%	–
COC(Cc1nnc(SC)n1-c1ccc(Cl)cc1)OC	-0.686%	–
COc1cccc(Nc2ncc3nc(-c4cc(F)cc(F)c4)c(=O)n(CCC#N)c3n2)c1	-5.95%	–
COC(=O)N1CCC2(CCCN(C(=O)Nc3cccc(F)c3)C2)CC1	8.79%	–
Cc1cc2nc(CCN(C(=S)NCC(C)C)C3CCCC3)[nH]c2cc1C	–	1.12 µM (active)
CC(=O)Nc1ccc(NC(=O)C/C(C)=N/NC(=O)C(=O)N2CCCC2)cc1	7.24%	–
CC(C)=CCC/C(C)=C/CO/N=C1/C[C@@H](O)[C@@H](O)[C@@H]2[C@@H]3C(=O)N(Cc4ccc5c(c4)OCO5)C(=O)[C@H]3CC[C@H]12	-10.1% [at 11.4 µM]	–
O=C(Nc1ccc(S(=O)(=O)N2CCCCC2)cc1)c1ccc(CN2CCc3ccccc3C2)cc1	–	0.251 µM (active)
COC(=O)N/N=C\C=C\c1ccc2c(c1)OCO2	–	11.2 µM (active)
CNc1cc(-c2ccccc2C(F)(F)F)ncn1	-2.24%	–
O=C1C=C(NCC2CCCO2)C2(CCCCC2)O1 (stereo unspecified)	10.7%	–
O=S(=O)(c1ccccc1)N1CCC2(CCCN(c3cccc(-c4ccccc4)c3)C2)CC1	1.98%	–
CCOC(=O)C1CN(S(=O)(=O)c2cccc(C(F)(F)F)c2)c2cc(CC(=O)OC)ccc2O1 (stereo unspecified)	-21.1%	–
CCCCN(C)CCCNC(=O)CCn1nc(-c2ccccc2)ccc1=O	-27%	–
C/C(=N/NC(=O)c1cccs1)c1ccc(NC(=O)COc2ccc(Cl)cc2Cl)cc1	-12%	–
